# The supplement of paper PMC7858590
# Where “and” joins values, the source holds several entries; their conditions need not be identical. Equal values may be shown once. ± gives the standard deviation of the averaged measurements. Whole data set: some 3,800 compounds, median “cell shape (eccentricity) Z-score vs DMSO control” near 1.1, cut for the lowest 2% near -4.7. This is one part of a sample in which the lowest values are shown more often than they occur.
# System: human monocyte-derived macrophages (M0)
# Assay: cell shape (eccentricity) Z-score vs DMSO control; higher = more elongated, M2-like morphology
# Settings: 20 µM; 24 h; macrophage state: M0 (M-CSF)
row,SMILES,cell shape (Z-score)
1,Cc1[nH]c2ccccc2c1CCNCc1ccc(/C=C/C(=O)NO)cc1,4.88 and 5.32
2,CS(=O)(=O)c1ccc(-c2nc(-c3ccc(F)cc3)c(-c3ccncc3)[nH]2)cc1,1.46
3,COc1ccc(-c2oc3c(CC=C(C)C)c(O[C@@H]4O[C@H](CO)[C@@H](O)[C@H](O)[C@H]4O)cc(O)c3c(=O)c2O[C@@H]2O[C@@H](C)[C@H](O)[C@@H](O)[C@H]2O)cc1,-2.65
4,COc1cc2c(c(OC)c1OC)-c1cc3c(cc1C[C@H]1C(=O)OC[C@@H]1C2)OCO3,0.816
5,O=C1C[C@@H](c2ccc(O)c(O)c2)Oc2cc(O[C@@H]3O[C@H](CO)[C@@H](O)[C@H](O)[C@H]3O)cc(O)c21,0.661 ± 1.8
6,OC(CN1CCNCC1)Cn1c2ccc(Br)cc2c2cc(Br)ccc21 (centres undefined),-4.09
7,Nc1ccc(-c2nc3ccc(-c4nc5ccc(N)cc5[nH]4)cc3[nH]2)cc1,-0.879
8,CC(C)=CCC1Cc2c(cc(O)c(C(=O)C(C)C)c2O)OC1(C)C (centres undefined),3.41
9,O=C(O)Cn1c(C(=O)Nc2nc(-c3ccccc3Cl)cs2)cc2ccccc21,2.41
10,CCN1C(=CC=Cc2ccc3ccccc3[n+]2CC)C=Cc2ccccc21,-7.46
11,CCOC(=O)C1=C(C)NC(C)=C(C(=O)OC)C1c1cccc([N+](=O)[O-])c1 (centres undefined),1.64
12,CC(C)c1ccc(Cn2ccc3c4c(N)nc(NC5CC5)nc4ccc32)cc1,-4.69
13,COc1cc2oc(-c3ccccc3)cc(=O)c2c(O)c1OC,3.73
14,CCOC(=O)[C@H](CCc1ccccc1)N[C@@H](C)C(=O)N1Cc2ccccc2C[C@H]1C(=O)O,2.22
15,COc1cc(/C=C/c2cc(O)cc(O[C@@H]3O[C@H](CO)[C@@H](O)[C@H](O)[C@H]3O)c2)ccc1O[C@@H]1O[C@H](CO)[C@@H](O)[C@H](O)[C@H]1O,2.22
16,Cc1cc2nc3c(=O)[nH]c(=O)nc-3n(C[C@@H](O)[C@@H](O)[C@@H](O)CO)c2cc1C,0.422
17,CC(CN(C)C)CN1c2ccccc2Sc2ccccc21 (centres undefined),-1.29
18,CS(=O)c1ccc(-c2nc(-c3ccc(F)cc3)c(-c3ccncc3)[nH]2)cc1 (centres undefined),3.26
19,COc1cc2nc(N3CCCN(C)CC3)nc(NC3CCN(Cc4ccccc4)CC3)c2cc1OC,3.25
20,COCc1c(C(C)C)nc(C(C)C)c(/C=C/[C@@H](O)C[C@@H](O)CC(=O)O)c1-c1ccc(F)cc1,10.1 ± 0.39
21,COc1cc(C[C@@H]2COC(c3ccc(O[C@@H]4O[C@H](CO)[C@@H](O)[C@H](O)[C@H]4O)c(OC)c3)[C@@H]2CO)ccc1O[C@@H]1O[C@H](CO)[C@@H](O)[C@H](O)[C@H]1O (some centres undefined),2.98
22,C=C1C(=O)O[C@H]2[C@H]1CC/C(C)=C/CC[C@@]1(C)O[C@@H]21,-3.88
23,COCCCCC(=NOCCN)c1ccc(C(F)(F)F)cc1,-14.7
24,CC(=O)O[C@@H]1CC2C(C)(C)C(=O)C=C[C@]2(C)C2CC[C@@]3(C)[C@H](c4ccoc4)OC(=O)[C@H]4O[C@]43[C@@]21C (some centres undefined),-4.89
25,CC(=O)OC1C(=O)C2(C)C(O)CC3OCC3(OC(C)=O)C2C(OC(=O)c2ccccc2)C2(O)CC(OC(=O)C(O)C(NC(=O)c3ccccc3)c3ccccc3)C(C)=C1C2(C)C (centres undefined),-3.69
26,CC(=O)O[C@H]1C[C@@H](OC(C)=O)C(C)(C)C2C[C@@H](OC(C)=O)[C@]3(C)C(CC[C@@]4(C)[C@H](c5ccoc5)OC(=O)[C@H]5O[C@]543)[C@]21C (some centres undefined),-2.55
27,O=c1[nH]c2cc(Cl)ccc2c(O)c1-c1cccc(Oc2ccccc2)c1,-0.358

row,SMILES,cell shape (Z-score)
1,C#CC1(OCC(O)CN2CCN(c3cccc(C(F)(F)F)c3)CC2)CCCCC1 (centres undefined),-7.88
2,COC(=O)C1=CO[C@@H](O[C@@H]2O[C@H](CO)[C@@H](O)[C@H](O)[C@H]2O)[C@H]2[C@@H]1C=CC21C=C([C@H](C)O)C(=O)O1 (some centres undefined),2.96
3,CC(=O)C(C#N)C(=O)Nc1cc(Br)ccc1Br (centres undefined),-5.16
4,COc1ccc(C(=C2C(=O)Nc3ccccc32)c2ccc(OC)cc2)cc1,1.61
5,COc1cc2c(c(OC)c1OC)C[C@H]1COC(=O)[C@@H]1Cc1c-2cc(OC)c(OC)c1OC,-9.6
6,Nc1cc(-c2ccncc2)c[nH]c1=O,0.0533
7,C=C1C(=O)O[C@@H]2C[C@H](C)C3C[C@H](O)[C@H](O)[C@@]3(C)C[C@H]12 (some centres undefined),-2.78 ± 0.67
8,O=C1c2ccc(Nc3ccc(F)cc3F)cc2CCc2ccc(OC[C@H](O)CO)cc21,-6.5
9,c1ccc2nc(C3=NCCN3)cnc2c1,1.3
10,COc1cc2c(c(OC)c1OC)CCc1cc(O)c(O)cc1-2,-0.208
11,COc1ccc(/C=C/C(=O)c2ccc(O)cc2O)cc1,-5.34
12,CC(C)[C@@H]1CC[C@@]2(C)CCC[C@@](C)(O)[C@@H]2[C@H]1OC(=O)/C=C/c1ccccc1,2.15
13,COC(=O)Nc1nc2cc(Sc3ccccc3)ccc2[nH]1,-2.59 ± 3.9
14,NC(=O)c1ccc(-c2nc(-c3ccc4c(c3)OCCO4)c(-c3ccccn3)[nH]2)cc1,4.12
15,CC1(C)C(=O)C=C[C@@]2(C)C1CC(=O)[C@]1(C)C2CC[C@@]2(C)[C@H](c3ccoc3)OC(=O)[C@H]3O[C@]321 (some centres undefined),-1.42
16,Cc1cc(O)c(C=O)c2c1C(=O)Oc1c(C)c(O)c3c(c1O2)C(O)OC3=O (centres undefined),1.11
17,CC1(C)O[C@@H]2CC3C4CCC5=CC(=O)C=C[C@]5(C)[C@@]4(F)[C@@H](O)C[C@]3(C)[C@]2(C(=O)CO)O1 (some centres undefined),-2.57
18,CC(=O)NC(C(=O)O[C@H]1CCC(C)(C)[C@@H]2CC=C3C(=O)OCC3(O)[C@@]12C)C(C)C (some centres undefined),0.522 ± 0.68
19,CCN(CC)CCNC(=O)c1c(C)[nH]c(/C=C2\C(=O)Nc3ccc(F)cc32)c1C,10.3 and 12.2
20,Cc1cccc(-c2[nH]c(C(C)(C)C)nc2-c2ccc3nccnc3c2)n1,4.84
21,C=C1CCC2C(CC2(C)C)C(=O)CCC1O (centres undefined),-1.93
22,CC(=O)OCC(=O)[C@H]1CCC2C3CC=C4C[C@@H](O)CC[C@]4(C)C3CC[C@@]21C (some centres undefined),3.17
23,Cc1ccccc1NC(=N)Nc1ccccc1C,2.28
24,CCNC(=O)[C@@H]1CCCN1C(=O)[C@H](CCCNC(=N)N)NC(=O)[C@H](CC(C)C)NC(=O)[C@@H](COC(C)(C)C)NC(=O)[C@H](Cc1ccc(O)cc1)NC(=O)[C@H](CO)NC(=O)[C@H](Cc1c[nH]c2ccccc12)NC(=O)[C@H](Cc1cnc[nH]1)NC(=O)C1CCC(=O)N1 (some centres undefined),-0.749
25,CC(C)CC1NC(=O)C2CCCN2C1=O (centres undefined),2.84
26,COc1cc2c(cc1-c1coc3c4c(ccc3c1=O)OC(C)(C)C=C4)OCO2,-5.49
27,CC1(C)C(=O)C=C[C@@]2(C)C1C=C[C@]1(C)C2CC[C@@]2(C)[C@H](c3ccoc3)OC(=O)[C@H]3O[C@]321 (some centres undefined),7.92

row,SMILES,cell shape (Z-score)
1,C[C@H]1CN([C@@H](C)CO)S(=O)(=O)c2ccc(C#Cc3ccncc3)cc2O[C@@H]1CN(C)C(=O)Nc1ccc2c(c1)OCO2,-10.9
2,C/C=C/C=C/C(=O)c1cc(C)c(O)c(C)c1O,1.03
3,CC(Nc1nc(N2CCCC2)nc2ccccc12)c1ccccc1 (centres undefined),-7.72
4,Nc1ccc(/N=N/c2ccccc2)c(N)n1,-1.01
5,CC(C)(C)c1ccc(S(=O)(=O)NCc2ccc(C(=O)Nc3cccnc3)cc2)cc1,1.14
6,O=C1NN(C(=O)Nc2ccc(Br)cc2)[C@@H](c2ccccc2)[C@@H]1c1ccccc1,1.43
7,O=C(Nc1ccc(C(=O)O)c(O)c1)c1ccccc1,1.5
8,Nc1ccc(S(=O)(=O)NC(=O)c2ccccc2)cc1,0.441
9,CC(=O)O[C@H]1C[C@@H](O)C(C)(C)C2C[C@@H](OC(C)=O)[C@]3(C)C(CC[C@@]4(C)[C@H](c5ccoc5)OC(=O)C5OC543)[C@]21C (some centres undefined),-2.78
10,CCn1cc(C(=O)O)c(=O)c2cc(F)c(N3CCNCC3)nc21,-1.1
11,Cc1cc2nc3c(=O)[nH]c(=O)nc-3n(C)c2cc1C=O,-7.12
12,O=C(O)c1cccnc1Nc1cccc(C(F)(F)F)c1,2.97
13,O=C(CCCN1CCC(O)(c2cccc(C(F)(F)F)c2)CC1)c1ccc(F)cc1,-0.261
14,CC(=O)O[C@H]1C(=O)[C@@]2(C)C([C@H](OC(=O)c3ccccc3)[C@]3(O)C[C@H](OC(=O)[C@H](O)[C@@H](NC(=O)c4ccccc4)c4ccccc4)C(C)=C1C3(C)C)[C@]1(OC(C)=O)CO[C@@H]1C[C@@H]2O (some centres undefined),-4.41 and -4.29 and -4.69
15,COC1=CC(=O)O[C@@H](/C=C/c2ccccc2)[C@@H]1O,-1.25
16,O=C(Nc1nc2ccc(NC(=O)C34C[C@H]5C[C@@H](C3)C[C@@H](C4)C5)cc2s1)c1ccccc1,-4.79
17,CC(C)(C)CC(C)(C)c1ccc(OCCOCC[N+](C)(C)Cc2ccccc2)cc1,-0.216
18,C[C@@H]1O[C@@H](O[C@H]2[C@H](OC(=O)[C@]34CCC(C)(C)C[C@H]3C3=CCC5[C@@]6(C)C[C@H](O)[C@H](O[C@@H]7O[C@H](C(=O)O)[C@@H](O)[C@H](O)[C@H]7O)[C@@](C)(CO)C6[C@H](O)C[C@@]5(C)[C@]3(C)C[C@H]4O)O[C@@H](CO)[C@@H]2O)[C@H](O)[C@H](O)[C@H]1O[C@@H]1OC[C@@H](O)[C@H](O[C@H]2OC[C@](O)(CO)[C@H]2O)[C@H]1O (some centres undefined),-10.1
19,CC(=O)N[C@H]1[C@H](O[C@H]2CC[C@@]3(C)C(CC[C@]4(C)C3CC=C3[C@@H]5CC(C)(C)CC[C@]5(C(=O)OC5OCC(O)C(O)C5O)C(O)C[C@]34C)C2(C)C)O[C@H](COC2OCC(O)C(OC3OCC(O)C(O)C3O)C2O)[C@@H](O[C@@H]2O[C@@H](C)[C@H](O)[C@@H](O)[C@H]2O[C@@H]2O[C@@H](C)[C@H](O)[C@@H](O)[C@H]2O)[C@@H]1O (some centres undefined),-2.27 ± 4.4
20,CC(=O)O[C@@H]1CC2C(C)(C)C(=O)CC[C@]2(C)C2CC[C@@]3(C)[C@H](c4ccoc4)OC(=O)C4OC43[C@@]21C (some centres undefined),-5.48
21,CC(/C=C/C1(O)C(C)CC(O)CC1(C)C)OC1OC(CO)C(O)C(O)C1O (centres undefined),0.819
22,CC(=O)O[C@H]1C(=O)[C@@]2(C)[C@H]([C@H](OC(=O)c3ccccc3)[C@]3(O)C[C@H](OC(=O)[C@H](O)[C@@H](NC(=O)c4ccccc4)c4ccccc4)C(C)=C1C3(C)C)[C@]1(OC(C)=O)CO[C@@H]1C[C@@H]2O,-5.5
23,N=C(N)NCCNS(=O)(=O)c1cccc2cnccc12,5.63
24,CC1(C)CCC(CN2CCN(c3ccc(C(=O)NS(=O)(=O)c4ccc(NCC5CCOCC5)c([N+](=O)[O-])c4)c(Oc4cnc5[nH]ccc5c4)c3)CC2)=C(c2ccc(Cl)cc2)C1,6.74
25,COc1nc(N)nc2c1ncn2[C@@H]1O[C@H](CO)[C@@H](O)[C@@H]1O,0.62 ± 1.5
